# Test results from PubChem BioAssay (NCATS).
# Values joined by “and” are separate entries in the source; they are usually repeats but may differ in a detail not shown here. Equal values may be shown once. Records with an inconclusive call do not appear. Entries that show only a call come without a potency. Active and inactive are the calls of the source. The call rests on the fitted dose curve; in most records, active means well fitted cell-killing curve with a large enough effect; inconclusive means small, poorly fitted or top-dose-only effect, or effect the other way; inactive means no such curve, though single readings can be large or run the other way.
# Assay: Viability qHTS for spleen associated tyrosine kinase inhibitor (SYKi) drug resistant MV4-11 cells (AID 1963824); further: nearly all actives have a fitted effect of over 35% in size
# Details: SYKi-resistant MV4-11 viability, CellTiter-Glo, 72 h; series mostly up to 45 µM
# Source text: Department of Medicine, Hematology/Oncology
# University Hospital Frankfurt, Germany.
# Trials have shown promising clinical activity of the selective SYK inhibitor entospletinib in patients with high expressing HOXA9/MEIS1 acute leukemias. As the development of resistance mechanisms is a common problem in the use of targeted drugs, we performed a chemical library screen to identify drug sensitivities in SYK inhibitor resistant AML cells. […] Glucocorticoids are potent immunosuppressants which work in part by inhibiting the transcription of cytokine genes.
# Described herein is a viability screen to look for activity in the SYK inhibitor drug resistant cell line against four NCATS compound libraries (MIPE 5.0, NPC, NPACT, and Kinase) totaling 11372 compounds. Active hits were reacquired for confirmation and further secondary assay testing.
# SEQUENCE No. (e.g., 1, 2, 3, etc.); […] (e.g., Cells, Incubation, Reagent, etc.); VALUE; DESCRIPTION.
# 1; Media; 2uL; white, solid-bottom Corning assay plate.
# 2; Compounds; 23nL; Echo acoustic dispenser.
# 3; Cell; 5uL; 500 cells per well.
# 4: Incubation; 72hr; 37 C, 5% CO2, 95% humidity.
# 5; Reagent; 3uL; CellTiter-Glo reagent (Promega).
# 6; Incubation; 10min; room temperature.
# 7; Detection; Luminescence; ViewLux plate reader (PerkinElmer).
# NOTES (numbers refer to Sequence numbers above
# 1. Quantitative high-throughput screening (qHTS) of small molecule compounds was conducted on drug resistant SYKi MV4-11 cell line.
# 2. Twenty-three nanoliter of small molecule compounds were added to each assay plates using the Echo acoustic dispenser (Beckman Coulter).
# 3. Cells were seeded into the assay plates at a final density of 500 cells in 5uL of media per well using the Multidrop Combi dispenser.
# 4. Plates were covered with stainless steel gasketed lids and incubated for 72 hours at standard cell culture conditions.
# 5. Viability was assessed by adding 3uL of CellTiter-Glo detection reagent (Promega).
# 6. Plates were covered with gasket lids and incubated for 10 minutes at room temperature.
# 7. Luminescence was measured on a ViewLux plate reader (PerkinElmer).
# Potency means the concentration at half of the fitted maximal effect.
row,Compound,Potency
1,O=C(CCN1CCN(C(=O)OCc2cc(Cl)cc(Cl)c2)CC1)c1ccc2[nH]c(=O)oc2c1,16.6 µM (active)
2,CCC[C@@H]1C[C@@H](C(=O)N[C@H](C(C)Cl)[C@H]2O[C@H](SC)[C@H](O)[C@@H](O)[C@H]2O)N(C)C1 (stereo not given in full),inactive
3,COc1cc(C(=O)N2CCC(N3CCN(C)CC3)CC2)ccc1Nc1ncc2c(n1)N(C)c1ccccc1C(=O)N2C,651 nM (active) and 1.18 µM (active)
4,Nc1cccc2c1C(=O)N(C1CCC(=O)NC1=O)C2=O (stereo not given),inactive
5,CCc1c(C)nc2c(-c3cnn(-c4cc(CO)ccn4)c3)c[nH]n2c1=O,inactive
6,CC[C@@H](C)[C@@H]1OC2(C=C[C@H]1C)C[C@@H]1C[C@H](C/C=C(\C)[C@H](O[C@H]3C[C@H](OC)[C@H](O[C@H]4C[C@H](OC)[C@H](NC(C)=O)[C@H](C)O4)[C@H](C)O3)[C@H](C)/C=C/C=C3\CO[C@H]4[C@H](O)C(C)=C[C@@H](C(=O)O1)[C@@]34O)O2 (stereo not given in full),2.27 µM (active)
7,O=C1Nc2ccc(I)cc2/C1=C/c1cc(Br)c(O)c(Br)c1,14.8 µM (active)
8,CC(=NNC(=O)c1cccc(S(=O)(=O)N2CCOCC2)c1)c1cc(Cl)ccc1O,0.742 µM (active)
9,COc1nc(C)nc(Cl)c1NC1=NCCN1,inactive
10,C=C[C@H]1[C@H](O[C@@H]2O[C@H](CO)[C@@H](O)[C@H](O)[C@H]2O)OC=C(C(=O)OC)[C@H]1CCOC(=O)c1cc(O)c(O)c(O)c1,inactive
11,COc1cc([C@H]2OC[C@]3(OC(C)=O)[C@@H](c4ccc(O[C@@H]5O[C@H](CO)[C@@H](O)[C@H](O)[C@H]5O)c(OC)c4)OC[C@H]23)ccc1O,inactive
12,CCN(CC)CCOC(=O)C(c1ccccc1)C1CCCCC1 (stereo not given),inactive
13,CCn1c(=O)c(-c2ccc(Cl)cc2Cl)cc2cnc(Nc3ccc(N4CCNCC4)c(F)c3)nc21,231 nM (active) and 186 nM (active)
14,CC(C)(c1ccc(O)cc1)c1ccc(O)cc1,27.9 µM (active)
15,CC(C)[C@@H]1CC[C@@H](C)CC1=O,inactive
16,COc1ccc(C=Cc2cc(OC)c(OC)c(OC)c2)cc1NC(=O)[C@H](N)CO,0.0417 µM (active)
17,CC(=O)O/N=C1\C(=O)N(Cc2cc(Cl)ccc2Cl)c2ccc(Cl)cc21,8.33 µM (active)
18,CC1NC(=O)C(Cc2c[nH]c3ccccc23)NC1=O (stereo not given),inactive
19,COC(=O)C1=CO[C@@H](O[C@@H]2O[C@H](CO)[C@@H](O)[C@H](O)[C@H]2O)[C@@H]2C(CO)=CC[C@]12O,inactive
20,CC(C)=CCC/C(C)=C/CO,inactive

row,Compound,Potency
1,O=[N+]([O-])c1ccc(O)c2ncccc12,7.5 µM (active) and 4.68 µM (active)
2,CCOC(=O)[C@@H](N)CCC(=O)N[C@@H](CSCc1ccccc1)C(=O)N[C@@H](C(=O)OCC)c1ccccc1,5.9 µM (active)
3,CC(C)C(N)C(=O)OCCOCn1cnc2c(=O)[nH]c(N)nc21 (stereo not given),inactive
4,COc1nccnc1NS(=O)(=O)c1ccc(N)cc1,inactive
5,COc1ccc(COc2ccc(Cc3cnc(N)nc3N)cc2OC)cc1,7.31 µM (active)
6,COc1cc(NS(=O)(=O)c2ccc(N)cc2)nc(OC)n1,inactive
7,C=C[C@H]1CN2CC[C@H]1C[C@@H]2[C@@H](O)c1ccnc2ccc(OC)cc12,inactive
8,C[C@H](Oc1cc(-n2cnc3ccc(CN4CCN(C)CC4)cc32)sc1C(N)=O)c1ccccc1C(F)(F)F,0.58 µM (active)
9,CN1CCC(=C2c3ccccc3CCc3sccc32)CC1,18.6 µM (active)
10,C=CC(=O)N1CCC(CNc2ncnc(N)c2-c2ccc(Oc3ccccc3)cc2)CC1,8.33 µM (active)
11,CC(C)(O)c1coc(S(=O)(=O)NC(=O)Nc2c3c(cc4c2CCC4)CCC3)c1,inactive
12,O=C(CCc1nnc2n(Cc3ccc(Cl)cc3)c(=O)c3ccccc3n12)NCCC1=CCCCC1,inactive
13,C[C@@H](Oc1ccc2[nH]nc(/C=C/c3cnn(CCO)c3)c2c1)c1c(Cl)cncc1Cl,0.0525 µM (active)
14,COc1cc(F)c(F)c(Nc2ccc(I)cc2F)c1NS(=O)(=O)C1(C[C@H](O)CO)CC1,0.525 µM (active)
15,CS(=O)(=O)CCNCc1ccc(-c2ccc3ncnc(Nc4ccc(OCc5cccc(F)c5)c(Cl)c4)c3c2)o1,16.8 µM (active) and 8.2 µM (active) and 11.8 µM (active)
16,CC1(C)OCCn2c1nc1c(N3CCOCC3)nc(-c3cnc(N)nc3)nc12,2.95 µM (active)
17,CN(C)CCCSc1ccccc1NC(=O)/C=C/c1ccccc1,inactive
18,Nc1ccc(F)cc1NC(=O)c1ccc(CNC(=O)/C=C/c2cccnc2)cc1,0.833 µM (active)
19,CC(C)(C)CC(C)(C)c1ccc(O)c(-n2nc3ccccc3n2)c1,inactive
20,CN1CCN(Cc2ccc(NC(=O)Cc3ccc(Oc4cc(NC(=O)C5CC5)ncn4)cc3)cc2C(F)(F)F)CC1,inactive
